Screening results from PubChem.
Glyco luc inh – N-linked glycosylation inhibition. D54 ERlucT glycosylation luciferase reporter, 24 h; percent of 100 nM tunicamycin response. reporter increase, % at 12.5 µM. 0.23% of 360,000 active;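 active means mean luciferase reporter signal, scaled so untreated is 0 and the glycosylation-blocking control 100, at or above a set limit in every replicate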;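 further: luciferase carries N-glycosylation sites so blocking glycosylation raises the light; 0% = median of neutral control wells and 100% = median of 100 nM tunicamycin wells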
aDG glyco act – alpha-DG glycosylation activation. activation, % at 10 µM. AID 624168. Pro5-aDG cells, alpha-DG glycosylation AlphaScreen (IIH6); 0% Pro5, 100% B10-LARGE cell signal. 0.22% of 360,000 active;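 active means activation of at least 8% versus controls, or a plate z-score of at least 8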;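 further: Pro5 are CHO cells carrying HIG-tagged alpha-DG that lacks glycosylation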
Cardio protect – myocardial damage modulation in H9c2 cells. protection from H2O2 cell death, % at 20 µM. 0.63% of 360,000 active. H9c2 cardiomyocytes, H2O2 injury protection, ATPLite, 2 h;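 active means compounds giving at least 50% protection of heart cells from peroxide-induced death in the single-dose screen, raw or plate-pattern-corrected value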;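 further: 0% = DMSO wells with peroxide and 100% = DMSO wells without peroxide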
ARNT TACC3 PPI – disrupts binding between human ARNT and TACC3. inhibition, % at 9.99 µM. Q9Y6A5. AlphaScreen His-ARNT PAS-B/GST-TACC3 binding, luminescence; TACC3 fragment carries E629A point mutation. 0.66% of 390,000 active. AID 623870;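 active means mean inhibition of replicates at least 50% and at least half of replicates each reaching 50%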;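 further: 0% = complete ARNT plus TACC3 wells and 100% = ARNT alone without TACC3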
Vif inh – blocks HIV Vif function. HEK293T cells, Vif self-association by quenched fluorescence, imaging, 24 h. inhibition, % at 7.49 µM. 0.35% of 340,000 active. AID 602346; in the data active means inhibition above about 50%, passing the limit was not always enough
The depositor's hits bear a star; . = no result given; + = active, no number. In the library only some 1.7% were active in any assay of this set; here they are far more common.

SMILES | Glyco luc inh | aDG glyco act | Cardio protect | ARNT TACC3 PPI | Vif inh
Cc1cc([N+](=O)[O-])nn1CC(=O)N/N=C/c1ccccc1F | -0.5 | 0.2 | 1.1 | -7.6 | 17.9
COc1cc(NC(C)CCCN)c2ncccc2c1 (stereo not given) | 3.4 | 0.1 | -39.4 | 36.4* | -2.4
CCOC(=O)C1CCN(c2c(N3CCN(c4ccccc4OC)CC3)c(=O)c2=O)CC1 | -0.2 | 0.0 | 17.3 | -0.6 | .
COc1ccc2[nH]c(=O)c(CN(C(=O)NC3CCCCC3)C3CCCCC3)cc2c1 | -8.7 | 0.3 | -6.5 | -8.4 | -2.0
Cc1cccc(CSc2nnc(-c3ccccn3)n2N)c1 | 6.4 | 0.0 | -0.5 | 45.4* | 8.6
COc1ccc(NC(=O)N(C)C[C@@H]2OCCCC[C@H](C)Oc3ccc(NC(=O)Nc4ccc(C(F)(F)F)cc4)cc3C(=O)N([C@@H](C)CO)C[C@@H]2C)cc1 | . | . | . | 6.7 | .
COc1ccc(S(=O)(=O)N(C)C[C@H]2Oc3c(NS(=O)(=O)c4ccc(Cl)cc4)cccc3C(=O)N([C@@H](C)CO)C[C@@H]2C)cc1 | . | . | . | 1.7 | .
O=C1CC[C@@H]2c3[nH]c4ccc(Br)cc4c3CCN12 | . | . | . | -0.1 | .
O=C(NCCCn1ccnc1)/C(=C/c1ccc(F)cc1)NC(=O)c1ccccc1 | 2.2 | -0.1 | 1.7 | 62.2* | 9.1
Cc1[nH][nH]c(=O)c1N=Nc1ccc(S(N)(=O)=O)cc1 | 11.1 | -0.2 | -1.4 | . | 42.7
COc1cccc(S(=O)(=O)N[C@@H]2CC[C@@H](CC(=O)NC3CCC3)O[C@H]2CO)c1 | . | . | . | -13.1 | .
O=C(C[C@H]1CC[C@H]2[C@@H](COC[C@H](O)CN2C(=O)c2ccccc2F)O1)NCc1ccc(F)cc1 | . | . | . | -10.0 | .
C[C@H](NC(=O)c1ccccc1)C(=O)Nc1nc(-c2ccccn2)cs1 | 1.7 | 0.5 | 20.7 | 64.1* | 1.2
CCOC(=O)C1=C(C)NC(C)=C(C(=O)OCC)C1C | -2.1 | -0.1 | -5.7 | 18.9 | 18.9
C[C@@H]1CCCCO[C@H](CN(C)Cc2ccc3c(c2)OCO3)[C@@H](C)CN([C@H](C)CO)C(=O)c2cc(NC(=O)CCCN(C)C)ccc2O1 | . | . | . | 6.8 | .
C/C(=N\NC(=O)CNC(=O)c1cccnc1)c1cccc(O)c1 | 3.7 | -0.1 | 3.4 | 1.6 | 7.9
Cc1ccsc1/C=N/n1c(-c2ccccc2)n[nH]c1=S | 1.0 | -0.1 | -1.9 | 38.8 | 2.9
O=C(CN(C(=O)Cn1nnc(-c2cccs2)n1)c1cnc2ccccc2c1)NCC1CCCO1 (stereo not given) | -2.4 | -0.1 | 83.4* | -5.8 | 6.6
NC(=O)c1ccsc1NC(=O)COC(=O)c1ccc([N+](=O)[O-])o1 | -0.5 | 0.3 | 40.5 | . | -3.8
Cc1ccc(S(=O)(=O)N[C@H]2C=C[C@H](CC(=O)NC3CCCCC3)O[C@H]2CO)cc1 | . | . | . | -10.1 | .
COc1ccc2c(c1)[C@H]1[C@H](CO2)[C@H](c2ccccc2)[C@]2(C)C(=O)Nc3ccc(F)cc3C(=O)N12 | 51.4* | 0.0 | -6.0 | . | -2.5
O=C(N/N=C/c1ccc([N+](=O)[O-])o1)c1ccc2c(c1)OCO2 | 17.9 | 10.4* | -0.1 | -1.4 | -2.9
CC(C)(C)[C@H](NC(=O)c1ccc(N)c(Cl)c1)C(=O)N1CCC[C@H]1C(=O)N[C@H](C#N)CC(=O)O | 3.3 | -0.2 | 0.9 | . | -9.2
Cc1cc(-c2csc(NC(=O)c3cc4ccccc4o3)n2)c(C)n1C | -2.6 | 1.7 | -2.1 | 20.6 | -3.7
CCn1c(SCC(=O)N2c3ccccc3CCc3ccccc32)nc2c1c(=O)n(C)c(=O)n2C | -4.1 | -0.2 | 31.8 | -11.6 | .
SMILES | Glyco luc inh | aDG glyco act | Cardio protect | ARNT TACC3 PPI | Vif inh
CCN(CC(=O)Nc1c(F)cccc1F)C(=O)Cc1n[nH]c(=O)c2ccccc12 | 0.6 | -0.2 | 59.8* | -8.8 | -1.8
O=C(c1ccoc1)N1CCN(c2cc(-c3ccncc3)nc3cc(-c4cccc(Cl)c4)nn23)CC1 | -1.9 | 0.5 | 71.4* | . | -6.2
Cc1[nH][nH]c(=O)c1C(c1ccc(-c2ccc(Cl)c(C(=O)O)c2)o1)c1c(C)[nH][nH]c1=O | 6.9 | -0.3 | -7.0 | 13.0 | 0.7
CCc1ccc(Oc2coc3cc(OCC(=O)Nc4cc(C)ccc4C)ccc3c2=O)cc1 | 66.1* | -0.6 | -4.3 | -3.6 | -3.0
CCN1C(=O)CSC1=Nc1ccc(Cl)c(Cl)c1 | -1.6 | 1.1 | -8.5 | + | 1.1
CCCC(=O)Nc1ccc2c(c1)C(=O)N(C)[C@H]1CC[C@@H](CC(=O)N3CCc4ccccc4C3)O[C@@H]1CO2 | . | . | . | 9.4 | .
Nc1nc(Nc2ccccc2)sc1C(=O)c1ccccc1 | 28.5* | -0.1 | -5.7 | 6.1 | -17.2
COC(=O)c1cc(C)ccc1OCc1ccc([N+](=O)[O-])cc1 | -1.2 | -0.1 | 4.0 | -1.2 | 81.7*
C[C@@H]1CN([C@@H](C)CO)C(=O)c2cc(NS(C)(=O)=O)ccc2O[C@@H](C)CCCCO[C@H]1CN(C)Cc1ccncc1 | . | . | . | -8.2 | .
O=C1/C(=C/c2cccc([N+](=O)[O-])c2)CCc2ccccc21 | 12.2 | 0.2 | -18.2 | 8.6 | 136.2*
CCCCOc1ccc(C(=O)N/C(=C\c2ccc(OC)cc2)C(=O)OCc2ccco2)cc1 | -3.2 | -0.4 | 57.3* | -1.5 | -6.6
COc1ccc(C2Nc3ccccc3NC3=C2C(=O)CC(C)(C)C3)cc1O (stereo not given) | 1.3 | 0.0 | -3.4 | 46.7* | -1.0
c1ccc(N2CCN(c3nc4ccccc4n4cnnc34)CC2)cc1 | 16.9 | 0.1 | 23.4 | 8.2 | -1.3
CC(=O)NC1=NN(C(C)=O)C(C)(c2ccco2)S1 (stereo not given) | 3.0 | -0.3 | 7.5 | -11.0 | 51.1*
CC=Cc1ccc2n(c1=O)C[C@@H]1[C@@H](CO)[C@H](C(=O)OC)N(CCc3ccccc3)[C@H]21 (mixture of isomers) | . | . | . | 4.1 | .
O=C(C[C@@H]1CC[C@H]2[C@@H](COC[C@@H](O)CN2Cc2cc(F)ccc2F)O1)NCc1ccc(Cl)cc1 | . | . | . | 3.6 | .
COc1ccc2nc(/N=C\N(C)C)sc2c1 | 0.6 | -0.1 | 1.4 | -6.0 | 10.9
O=C(c1cc(-c2ccccc2O)on1)N1CCCCCC1 | -4.0 | -0.1 | -0.4 | 1.3 | 74.5*
O=C(Nc1ccccc1)C1=C[C@@H](C2CCCCC2)C[C@@H](OCCCCO)O1 | -7.8 | -0.2 | -0.7 | -1.0 | 68.8*
O=C(c1cc(-c2ccncc2)nc2ccc(Br)cc12)N1CCN(Cc2ccc3c(c2)OCO3)CC1 | 2.6 | -0.9 | 65.7* | 4.8 | -6.7
CC(C)(C)NCC(O)CON=C1c2ccccc2-c2ccccc21 (stereo not given) | 35.3* | 1.6 | 17.7 | 2.9 | -4.0
